Among the data in PubChem BioAssay are z-score values, retold here.

Experiment [1] can be described thus: A549 cell viability effects, profiling panel, calcein-AM fluorescence, 48 h, basal (AID 1162). The settings on record: higher = more signal.
Experiment [2] in a line: adipocyte viability effects, profiling panel, cell-based, 3T3-L1 adipocytes, calcein-AM fluorescence, 48 h, basal (AID 1163). The settings on record: 3T3-L1 adipocytes viability, higher = more signal.
Experiment [3] in a line: HepG2 cell viability effects, profiling panel, calcein-AM fluorescence, 48 h, basal (AID 1164). The settings on record: higher = more signal.
A short description of experiment [4]: MM1S cell viability effects, profiling panel, calcein-AM fluorescence, 48 h, basal (AID 1165).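 Further: viability of MM1S multiple myeloma cells under basal unstimulated conditions.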 The settings on record: higher = more signal.
A short description of experiment [5]: basal RPMI8226 viability, no added stimulus, profiling panel, cell-based, calcein-AM fluorescence, 48 h, PK04 Diversity Set (AID 1166).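 Further: cells grown under basal conditions without added stimulus.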 The settings on record: RPMI8226 myeloma viability, higher = more signal.
Experiment [6] in a line: basal HepG2 mitochondrial membrane potential changes, profiling panel, cell-based, JC-1 fluorescence, 24 h, 100 nL compound (AID 1167). The settings on record: higher = more signal.
Experiment [7] in a line: basal 3T3-L1 adipocyte mitochondrial potential changes, profiling panel, cell-based, JC-1 fluorescence, 3T3-L1 adipocytes, 24 h, 100 nL compound (AID 1168). The settings on record: JC-1 mitochondrial fluorescence, higher = more signal, called active from +8 up or from −8 down.
The nature of experiment [8]: basal RPMI8226 mitochondrial membrane potential changes, profiling panel, cell-based, JC-1 fluorescence, 24 h, 100 nL compound (AID 1169). The settings on record: RPMI8226 myeloma, JC-1 mitochondrial potential fluorescence, higher = more signal.
Experiment [9] can be described thus: basal MM1S mitochondrial membrane potential changes, profiling panel, cell-based, JC-1 fluorescence, 24 h, 100 nL compound (AID 1170). The settings on record: higher = more signal.
The nature of experiment [10]: A549 lung cancer cell viability effects, profiling panel, resazurin fluorescence, 24 h, PK04 Diversity Set (AID 1171). The settings on record: higher = more signal, called active from +8 up or from −8 down.

Structures are written as SMILES. The source made the active and inactive calls.
Further: test concentration not given here.

Turning to `C=CCN1Cc2ccccc2[C@H]2OC(c3ccc(OCCCO)cc3)=N[C@@]2(CCS(=O)(=O)c2ccccc2)C1=O`, the z-score is 0.0622 in experiment [1]; 0.413 in experiment [2]; -0.37 in experiment [3]; -1.56 in experiment [4]; -0.209 in [5]; -0.971 in experiment [6]. In addition, the z-score was -0.509 (inactive) in experiment [7], -0.798 in experiment [8], -0.0644 in [9] and 0.0687 (inactive) in [10].

Take `O=C1C2C=CC(C(O)c3ccc([N+](=O)[O-])cc3)N(Nc3ccccc3F)C2C(=O)N1c1ccccc1` (stereo not given): the z-score in experiment [1] is -0.353; in experiment [2], -0.923; in experiment [3] it was -1.16; in experiment [4], 0.375; in experiment [5], -0.958; in [6] it was -1.5. Further, the z-score in experiment [7] was -2.27 (inactive); in [8], -0.268; in experiment [9], -0.127; in [10], -0.364 (inactive).

As to `COC(=O)[C@]1(CCC(=O)OC(C)(C)C)N=C(c2ccc(OCCCO)cc2)O[C@@H]1c1ccccc1N=[N+]=[N-]`, the z-score in [1] was -1.31; in experiment [2], 1.25; in experiment [3], -0.527; in experiment [4], -2.84; in experiment [5], -3.53; in experiment [6], 0.874. Further, the z-score is 1.78 (inactive) in experiment [7], -1.02 in experiment [8], -1.57 in experiment [9] and -1.46 (inactive) in experiment [10].

Regarding `CC1CC/C=C\[C@H]2OC34C=CCN(c5ccc6ccccc6c5)C(=O)[C@H]3N(C(C)CO)C(=O)[C@@H]4C2C(=O)O1` (stereo not given in full), the z-score in experiment [1] was -0.326; in [2], -4.43; in [3] it was 1.05; in [4], 1.6; in experiment [5], -0.311; in [6], 0.333. The z-score in experiment [7] was 0.0486 (inactive); in experiment [8], 0.195; in experiment [9], -0.532; in [10], -0.0299 (inactive).

For the compound `CCCC[C@H]1OB(O)C[C@H]2C1=C(COc1ccccc1)C[C@H]1C(=O)C=CC(=O)[C@H]12`, the z-score is 0.696 in experiment [1]; -0.0337 in experiment [2]; 0.176 in [3]; -3.27 in [4]; -3.25 in experiment [5]; -1.59 in experiment [6]. For the same compound, the z-score is -0.201 (inactive) in experiment [7], -0.431 in experiment [8], -1.08 in [9] and 0.121 (inactive) in experiment [10].

For `COCCOC(=O)N1C(=O)[C@@]2(c3cc(C#Cc4ccc(OC)cc4)ccc31)[C@H](c1ccc(OCCO)cc1)N1[C@H](c3ccccc3)[C@H](c3ccccc3)OC(=O)[C@H]1[C@@H]2C(=O)NC[C@H](O)c1ccccc1`, the z-score is 0.0843 in experiment [1]; -0.129 in [2]; -0.294 in experiment [3]; -0.291 in experiment [4]; -1.48 in experiment [5]; -0.305 in experiment [6]. Further, the z-score in experiment [7] was 1.67 (inactive); in [8], -0.68; in experiment [9], -1.52; in experiment [10] it was -0.377 (inactive).

On to `CC(C)NC(=O)[C@@H]1c2ccccc2C(=O)N(Cc2ccccc2C(F)(F)F)[C@H]1c1ccc(CO)cc1`, for which the z-score in [1] is -0.385; in [2], -0.341; in [3] it was -0.052; in experiment [4], -0.321; in experiment [5] it was 0.749; in [6], 0.186. Further, the z-score is -1.81 (inactive) in [7], 0.317 in experiment [8], 0.0239 in [9] and 2.53 (inactive) in experiment [10].

As to `C[N+](C)(C)CCCC[C@@H]1NC(=O)[C@H]2C[C@@H](C(=O)NCCCCCNC(=O)CS)[C@@H](c3cccc(OCCO)c3)N2C1=O`, the z-score is 0.316 in experiment [1]; 0.571 in experiment [2]; -0.953 in experiment [3]; -0.631 in experiment [4]; 0.37 in experiment [5]; 1.09 in experiment [6]. The z-score in [7] was 0.127 (inactive); in experiment [8] it was 0.812; in experiment [9] it was 0.415; in experiment [10], -0.219 (inactive).

On to `CCOC(=O)c1cn(C[C@H](Cc2ccccc2)NC(=O)N[C@H](CO)CCc2oc(C(C)=O)c(C(=O)OC)c2C(=O)OC)nn1`, for which the z-score was -0.462 in experiment [1]; 1.16 in experiment [2]; 0.0702 in experiment [3]; -0.0594 in experiment [4]; -1.88 in [5]; -1 in experiment [6]. In addition, the z-score in experiment [7] was 0.871 (inactive); in [8] it was -0.44; in [9] it was -0.0478; in experiment [10] it was -0.636 (inactive).

Turning to `O=C(O)[C@H](Cc1ccccc1)n1cc(C2(O)CCCCC2)nn1`, the z-score in experiment [1] is -0.53; in experiment [2], -1.54; in [3], 0.105; in [4] it was -0.364; in [5], -0.361; in experiment [6] it was -1.14. In addition, the z-score in [7] was -0.569 (inactive); in experiment [8], 0.791; in experiment [9], -0.417; in experiment [10] it was 0.0465 (inactive).

Regarding `CCOC(=O)C1=CC[C@@H](c2ccccc2)N(S(=O)(=O)c2ccc(C)cc2)[C@H]1c1ccccc1I`, the z-score in experiment [1] is -0.855; in [2], -1.01; in experiment [3], -0.47; in [4], -0.676; in [5], -0.965; in experiment [6], 1.5. Further, the z-score was -1.61 (inactive) in experiment [7], 1.14 in experiment [8], -1.16 in experiment [9] and 0.998 (inactive) in experiment [10].

Turning to `COc1ccc(C(O)C2C=CC3C(=O)NC(=O)C3N2Nc2ccc(Cl)cc2Cl)c2ccccc12` (stereo not given), the z-score is -1.88 in experiment [1]; 0.0133 in [2]; -2.36 in experiment [3]; -3.8 in experiment [4]; -3.99 in [5]; -3.88 in [6]. In addition, the z-score in experiment [7] was 0.564 (inactive); in experiment [8], -1.1; in experiment [9] it was 0.533; in [10], -1.29 (inactive).

For the compound `O=C1O[C@@H](c2ccccc2)[C@@H](c2ccccc2)N2[C@@H](c3ccc(OCCO)cc3)[C@]3(C(=O)Nc4ccc(C#CC5(O)CCCCCC5)cc43)[C@@H](C(=O)Nc3nc4ccccc4s3)[C@H]12`, the z-score in experiment [1] was 0.324; in experiment [2], 1.33; in experiment [3] it was 0.667; in [4], -1.64; in [5], -1.79; in experiment [6] it was -3.13. Moreover, the z-score in experiment [7] was -0.456 (inactive); in [8], -0.805; in experiment [9], -0.344; in [10], 0.524 (inactive).

As for `O=C1O[C@H](c2ccccc2)[C@H](c2ccccc2)N2[C@H]1[C@@H](C(=O)O)[C@]1(C(=O)Nc3ccc(C#CCCO)cc31)[C@H]2c1ccc(OCCO)cc1`, the z-score in [1] was 0.616; in [2], 1; in experiment [3], 0.461; in experiment [4] it was -0.963; in experiment [5], 0.926; in experiment [6] it was -0.76. For the same compound, the z-score in experiment [7] was -0.138 (inactive); in experiment [8], 0.489; in experiment [9] it was 0.492; in [10] it was 0.367 (inactive).
